TDP1 cell CPT = DT40-hTDP1 cell growth loss with CPT. chicken DT40 Tdp1-/-;hTDP1 cells + 20 nM CPT, ATP luminescence, 48 h. Potency, µM (top dose mostly 46.2 µM), hits mostly inhibitors. hit rate 12% among 420,000. AID 686979; note: nearly all actives have a fitted effect of over 55% in size
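Cell growth measured by CellTiter-Glo luminescence after a minimum 48 h, 37 C compound exposure with 20 nM CPT in Tdp1-knockout DT40 cells stably expressing hTDP1, seeded 400/well; qHTS titration format.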
HT1080 IDH1KD tx = kills HT-1080 cells with IDH1 knockdown; HT-1080 IDH1 knockdown viability, ATP luminescence, 48 h; Potency, µM (top dose mostly 46.1 µM), most hits filed as cytotoxic; hit rate 2% among 360,000; AID 686971
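Viability of IDH1-knockdown HT-1080 fibrosarcoma cells was assessed by CellTiter-Glo after 48 h at 37 °C with titrated compound; concentration-effect curves were classified by fit quality and response size.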
IL1B secr inh = inhibitors of inflammasome signaling (IL-1 beta secretion) | THP-1 LPS/ATP IL-1B secretion, AlphaLISA, 16 h; stronger effect = lower value | hit rate 4.7% among 360,000 | activity change, % at 57.5 µM | AID 743279; in the data active = activity change below about -50%; inconclusive = mostly about -30% to -49%
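THP-1 cells pretreated 1 hr with compounds (up to 57.5 uM final), then stimulated with LPS (250 ng/mL final) plus ATP (1.25 mM final); secreted IL-1B measured by AlphaLISA after 16 hr, decreased signal indicating inhibition.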
HT1080-NT tox = kills 2HG-producing HT-1080-NT fibrosarcoma cells; HT-1080-NT fibrosarcoma viability, CellTiter-Glo ATP luminescence, 48 h; Potency, µM (highest dose often 46.1 µM), hits mostly cytotoxic; hit rate 1.6% among 360,000;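 note: NT is the 2HG producing partner of a matched IDH1 knockdown line; nearly all actives have a fitted effect of over 55% in size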
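Viability by CellTiter-Glo luminescence after 48 h compound exposure at 37C of HT-1080-NT cells (750/well, RPMI, 5% FBS). % activity scaled between DMSO wells and medium-only wells, then curve-fitted and categorized by curve class.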
TDP1 cell noCPT = qHTS for Inhibitors of human tyrosyl-DNA phosphodiesterase 1 (TDP1): qHTS in cells in absence of CPT; DT40 Tdp1-/- hTDP1 cells, no CPT, ATP luminescence, 48 h; Potency, µM (top dose mostly 46.2 µM), usual class: inhibitors; hit rate 15% among 420,000; AID 686978, 2013; note: nearly all actives have a fitted effect of over 55% in size
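Camptothecin absent (DMSO only). Human TDP1-complemented DT40 knockout cells, 400 cells/well, 37 °C for minimum 48 hr; ATP measured via CellTiter-Glo, 30 min dark incubation, luminescence.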
Hits are given with their value; n = inactive; u = inconclusive; x = no result given; [ ] = another dose, or the depositor's remark. A selection: hits, their analogues and other compounds. The true share with any hit is near 19%. Unless noted, calls come from the whole dose curve; as a rule, active = well fitted curve in the direction sought with a large enough effect; inconclusive = small, poorly fitted or top-dose-only effect, or another doubt; inactive = no such curve, though single readings can be large; an effect the other way counts as inactive or inconclusive.

SMILES	TDP1 cell CPT	HT1080 IDH1KD tx	IL1B secr inh	HT1080-NT tox	TDP1 cell noCPT
CCN(CC)C(=O)C1=C(C)N(Cc2ccccc2)C(=O)C(CC(=O)NCCCCc2ccccc2)C1 (configuration not stated)	23µM	n	n	n	26µM
CCN1N=C(c2cc(Cl)sc2Cl)CSC1=O	n	n	n	n	u
CSC(=S)NN=C(C)c1cccc(C)n1	0.0326µM	u	u	n	0.0184µM
COc1ccc2[nH]c3c(c2c1)CCN1C(=O)N([C@@H](C)C(=O)NCc2c(F)cccc2Cl)C(=O)[C@]31C	18µM	n	n	n	u
COc1cc(OC)c2cc(C(=O)N/N=C/c3cccc(OC)c3O)[nH]c2c1	14.6µM	9.2µM	n	u	6.51µM
O=C(Cn1ncc2c3ccccc3n(Cc3ccccc3F)c2c1=O)NC1CCCCCC1	7.3µM	x	x	x	15µM
CCOC(=O)c1sc(-c2ccccc2)cc1NC(=O)Nc1ccc([N+](=O)[O-])cc1	u	n	n	n	21µM
CC(C)(C)c1ccc(OCCCC(=O)NNC(=O)c2ccccc2O)cc1	u	u	n	u	18µM
O=C(Cc1ccc(Cl)cc1Cl)Nc1cccc(S(=O)(=O)Nc2ccccc2F)c1	14.6µM	n	-101.6	n	23.1µM
O=S(=O)(NCc1nnc2n1CCN(Cc1ccccc1Cl)CC2)c1ccccc1	n	x	x	x	u
O=C(CSc1ncnc2c1cnn2-c1cccc(Cl)c1)NCC1CCCO1 (configuration not stated)	u	n	n	n	14.6µM
CCS(=O)(=O)c1nc(S(=O)(=O)c2ccc(C)cc2)c(N2CCCCCC2)s1	u	n	n	n	u
COc1ccccc1CNC(=O)C1CCN(Cc2cc3ccccc3n2Cc2cccc(C)c2)CC1	13µM	x	x	x	18µM
COc1ccc(NC(=O)c2ccc3[nH]c(C)c(C)c3c2)c(OC)c1	23µM	n	n	n	18µM
COC(=O)C[C@H]1c2cc(C(F)(F)F)ccc2S(=O)(=O)N1C1CCCCC1	u	n	n	n	u
CCOc1ccc(/C=C2\C(=O)c3ccccc3OC2c2ccccc2)cc1 (configuration not stated)	u	n	n	n	18µM
CC(C)(C)NC(=O)COC(=O)CNC(=O)C1CCCCC1	n	x	x	x	n
CCN1CCc2c(sc(-n3cccc3)c2C(C)NC(=O)Nc2ccc(C(=O)OC)cc2)C1 (configuration not stated)	18.4µM	x	x	x	18.4µM
CC(C(Sc1ccccc1N)c1ccccc1)[N+](=O)[O-] (configuration not stated)	3.66µM	u	-85.3	u	3.66µM
O=c1c2ccccc2on1-c1ccccc1	n	n	n	n	n
O=C(COc1ccccc1)NCC(=O)N/N=C/c1cc(Br)ccc1OCc1ccccc1	23µM	u	-53	n	16µM
O=C(Nc1ccc(S(=O)(=O)NC2=NCCCCC2)cc1)c1cc(F)c(F)cc1Cl	n	n	n	n	u
CCC(C)[C@H](NC(=O)Nc1ccccc1F)C(=O)OC (some centres not stated)	n	n	n	n	n
Cn1ccnc1C(O)c1cccc(OCc2ccccc2)c1 (configuration not stated)	n	n	n	n	n
O=C(CN1CCCCCC1)NN(Cc1ccccc1)c1ccccc1	u	n	n	n	u
SMILES	TDP1 cell CPT	HT1080 IDH1KD tx	IL1B secr inh	HT1080-NT tox	TDP1 cell noCPT
CCOC(=O)c1c(-c2ccc(OC)cc2)csc1NC(=O)CSc1ccccc1	u	n	n	n	u
O=C(CN1C(=O)c2ccccc2C1=O)NCC1Cc2cccc(-c3ncccn3)c2O1 (configuration not stated)	n	x	x	x	n
C=Cn1cc[n+](CC(=O)c2cc(C(C)(C)C)c(O)c(C(C)(C)C)c2)c1	14.6µM	n	n	n	16.4µM
CCOC(=O)Nc1oc2ccccc2c(=O)c1CN1CCOCC1	n	n	n	n	u
Cc1cccc(/C=C2\CCC(=C3SCCCS3)C2=O)c1	u	n	n	n	15µM
CCOC(=O)N1CCC(Nc2c(Nc3cccc(CC)c3)c(=O)c2=O)CC1	u	u	n	n[9.24 µM]	18µM
COC(=O)c1ccccc1SC(CC(=O)c1ccccc1)c1ccc(F)cc1 (configuration not stated)	18.4µM	u	u	u	23.1µM
O=C(CCNC(=O)c1ccccc1Cl)Nc1nc(-c2ccc(F)cc2)cs1	u	n	-69	n	u
CCCCCCn1c(=O)n2n(c1=O)C[C@]1(OC(=O)NCc3ccco3)CN(S(=O)(=O)c3ccc(C)cc3)C[C@]1(O)C2	u	n	n	n	26µM
Nc1cnccn1	n	x	x	x	n
O=C(CSc1nc2[nH]ncc2c(=O)n1-c1ccccc1)NCCc1ccccc1	n	n	n	n	u
O=C(Nc1cccc(C(F)(F)F)c1)C1Cc2c(-c3ccco3)ccnc2O1 (configuration not stated)	16µM	n	x	n	u
CCn1ccc2c(OCC(=O)Nc3ccc(C(C)=O)cc3)cccc2c1=O	u	x	x	x	9.2µM
CCOC(=O)c1c(NC(=O)CSc2nc3ccc(OC)cc3[nH]2)sc2c1CC(C)(C)NC2(C)C	u	n	-93.8	n	u
COC(=O)c1ccc(C(=O)NCC2Cc3cccc(-c4ccc(C(=O)OC)cn4)c3O2)cc1 (configuration not stated)	u	x	x	x	n
COc1ccc(F)cc1CSc1nnnn1-c1ccc(O)cc1	n	n	n	n	u
Cc1ccc(OC(=O)c2snnc2C)cc1C	n	x	x	x	n
Cc1ccc(-c2n[nH]c(=O)c3ccccc23)cc1N	u	u	n	n	n
C[C@H]1CN([C@@H](C)CO)C(=O)c2cc(NS(=O)(=O)c3ccc(Cl)cc3)ccc2O[C@@H]1CN(C)CC1CCCCC1	u	n	-55.8	n	u
O=S(=O)(O)c1cc2oc(-c3ccccc3)nc2c2ccccc12	n	n	n	n	n
COCCCN=Cc1c(-c2ccccc2)[nH]n(-c2nc3ccccc3s2)c1=O	26µM	n	u	n	u
CC(NC(=O)COC(=O)Cc1ccsc1)c1ccccc1 (configuration not stated)	n	n	n	n	n
CN1CCN(S(=O)(=O)c2cccc(C(=O)Oc3ccccc3Cl)c2)CC1	n	n	n	n	n
Cc1nc(C)c(-c2csc(Nc3ccc(O)cc3C)n2)s1	16µM	n	n	n	5.8µM
Nc1nc(CSC(=S)N2CCCCC2)nc(Nc2ccccc2)n1	u	n	u	n	u
